Inconclusive results are not listed. Activity calls are given as the source filed them. How the source made its calls, unless noted: active means hit-call score of the fitted dose curve at least 0.9, where 1 is the maximum; inactive means score below 0.9.
Legend:
[1] = target: Glucocorticoid receptor (Homo sapiens) (UniProt P04150); test: ATG_GR_TRANS: Attagene TRANS-FACTORIAL HepG2 Assay for human Glucocorticoid Receptor (GR) (AID 2282978; active means hit-call score of the fitted dose curve at least 0.9, where 1 is the maximum;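 further: activators score as hits since higher reporter transcript over DMSO is fitted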); details: HepG2 Attagene TRANS GR reporter, mRNA transcription
Sequence of Glucocorticoid receptor (Homo sapiens) (P04150 whole entry, looked up, the tested form may be a part): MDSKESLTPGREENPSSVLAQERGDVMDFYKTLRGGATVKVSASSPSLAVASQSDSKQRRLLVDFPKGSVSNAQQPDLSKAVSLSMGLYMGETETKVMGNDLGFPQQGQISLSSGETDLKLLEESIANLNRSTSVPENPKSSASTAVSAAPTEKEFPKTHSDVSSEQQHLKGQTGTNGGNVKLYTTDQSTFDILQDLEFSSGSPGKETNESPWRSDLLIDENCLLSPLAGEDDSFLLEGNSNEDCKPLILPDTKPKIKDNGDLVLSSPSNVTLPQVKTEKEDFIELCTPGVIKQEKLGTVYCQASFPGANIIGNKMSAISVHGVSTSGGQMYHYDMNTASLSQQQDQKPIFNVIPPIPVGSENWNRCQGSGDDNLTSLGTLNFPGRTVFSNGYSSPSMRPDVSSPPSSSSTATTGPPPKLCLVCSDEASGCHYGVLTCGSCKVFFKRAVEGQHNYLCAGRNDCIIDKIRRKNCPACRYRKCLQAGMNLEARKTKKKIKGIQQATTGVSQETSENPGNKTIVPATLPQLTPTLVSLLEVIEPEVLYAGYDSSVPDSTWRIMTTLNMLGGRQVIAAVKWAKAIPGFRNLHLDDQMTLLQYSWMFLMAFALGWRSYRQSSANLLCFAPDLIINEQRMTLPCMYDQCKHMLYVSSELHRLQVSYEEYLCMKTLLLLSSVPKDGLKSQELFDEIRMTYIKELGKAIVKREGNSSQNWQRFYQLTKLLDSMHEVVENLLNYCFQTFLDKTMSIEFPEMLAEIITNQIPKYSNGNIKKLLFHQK
Summary of the method: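 HepG2 transient transfection, multiple reporter units, GAL4-UAS under NR-GAL4 chimera control. 24 h treatment. Reporter mRNA by RT-PCR/CE fluorescence, DMSO as negative control.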

[2] = target: Oxysterols receptor LXR-alpha (Homo sapiens) (UniProt Q13133); test: ATG_LXRa_TRANS: Attagene TRANS-FACTORIAL HepG2 Assay for human Liver X Receptor alpha (LXRa) (AID 2282980; active means hit-call score of the fitted dose curve at least 0.9, where 1 is the maximum); details: HepG2 Attagene TRANS reporter, LXRa transactivation
Sequence of Oxysterols receptor LXR-alpha (Homo sapiens) (Q13133 whole entry, looked up, the tested form may be a part): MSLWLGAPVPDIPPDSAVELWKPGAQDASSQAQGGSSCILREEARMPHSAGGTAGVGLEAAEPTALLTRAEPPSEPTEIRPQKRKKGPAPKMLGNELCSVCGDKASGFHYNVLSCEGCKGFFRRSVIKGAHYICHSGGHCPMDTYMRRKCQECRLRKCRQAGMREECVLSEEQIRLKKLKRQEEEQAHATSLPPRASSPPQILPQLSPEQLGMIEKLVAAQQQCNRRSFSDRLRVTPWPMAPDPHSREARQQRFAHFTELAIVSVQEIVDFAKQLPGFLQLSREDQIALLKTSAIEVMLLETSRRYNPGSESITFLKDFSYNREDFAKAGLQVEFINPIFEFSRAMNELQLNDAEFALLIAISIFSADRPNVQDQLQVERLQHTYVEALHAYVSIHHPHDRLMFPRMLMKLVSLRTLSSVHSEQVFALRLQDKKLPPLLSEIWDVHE
Summary of the method: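 HepG2 cells were transiently transfected with multiplexed reporter units driven by chimeric LXRa–GAL4 fusion proteins, then dosed for 24 h. Reporter mRNA was quantified by RT-PCR, fluorescent labelling and capillary electrophoresis; gain of signal fitted against DMSO baseline.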

[3] = target: Hepatocyte nuclear factor 4-alpha (Homo sapiens) (UniProt P41235); test: ATG_HNF4a_TRANS: Attagene TRANS-FACTORIAL HepG2 Assay for human Hepatocyte Nuclear Factor 4 alpha (HNF4a) (AID 2282982; active means hit-call score of the fitted dose curve at least 0.9, where 1 is the maximum); details: HepG2 HNF4a transactivation reporter, mRNA readout
Sequence of Hepatocyte nuclear factor 4-alpha (Homo sapiens) (P41235 whole entry, looked up, the tested form may be a part): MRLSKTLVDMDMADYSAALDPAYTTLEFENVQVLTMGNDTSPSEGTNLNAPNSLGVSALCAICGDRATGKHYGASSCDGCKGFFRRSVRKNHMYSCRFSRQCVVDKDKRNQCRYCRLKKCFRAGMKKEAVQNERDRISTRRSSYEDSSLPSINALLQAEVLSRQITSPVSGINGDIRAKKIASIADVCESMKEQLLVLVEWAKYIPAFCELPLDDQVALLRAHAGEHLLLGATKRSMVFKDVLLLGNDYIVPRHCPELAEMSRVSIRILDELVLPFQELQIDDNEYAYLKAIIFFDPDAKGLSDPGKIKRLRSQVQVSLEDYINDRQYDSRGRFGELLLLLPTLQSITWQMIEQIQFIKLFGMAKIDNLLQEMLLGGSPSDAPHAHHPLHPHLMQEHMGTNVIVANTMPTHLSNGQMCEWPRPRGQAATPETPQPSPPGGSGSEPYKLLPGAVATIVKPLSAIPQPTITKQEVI
Summary of the method: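 Endpoint reflects transcriptional activation of a GAL4-UAS reporter by an HNF4a-GAL4 chimera in transfected HepG2 cells, 24 h post-dosing. Fluorescence from RT-PCR products separated by capillary electrophoresis; DMSO baseline.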

[4] = target: Nuclear receptor subfamily 4 group A member 2 (Homo sapiens) (UniProt P43354); test: ATG_NURR1_TRANS: Attagene TRANS-FACTORIAL HepG2 Assay for human Nuclear Receptor Related Protein 1 (NURR1) (AID 2282985; active means hit-call score of the fitted dose curve at least 0.9, where 1 is the maximum); details: HepG2 Attagene TRANS reporter, mRNA readout
Sequence of Nuclear receptor subfamily 4 group A member 2 (Homo sapiens) (P43354 whole entry, looked up): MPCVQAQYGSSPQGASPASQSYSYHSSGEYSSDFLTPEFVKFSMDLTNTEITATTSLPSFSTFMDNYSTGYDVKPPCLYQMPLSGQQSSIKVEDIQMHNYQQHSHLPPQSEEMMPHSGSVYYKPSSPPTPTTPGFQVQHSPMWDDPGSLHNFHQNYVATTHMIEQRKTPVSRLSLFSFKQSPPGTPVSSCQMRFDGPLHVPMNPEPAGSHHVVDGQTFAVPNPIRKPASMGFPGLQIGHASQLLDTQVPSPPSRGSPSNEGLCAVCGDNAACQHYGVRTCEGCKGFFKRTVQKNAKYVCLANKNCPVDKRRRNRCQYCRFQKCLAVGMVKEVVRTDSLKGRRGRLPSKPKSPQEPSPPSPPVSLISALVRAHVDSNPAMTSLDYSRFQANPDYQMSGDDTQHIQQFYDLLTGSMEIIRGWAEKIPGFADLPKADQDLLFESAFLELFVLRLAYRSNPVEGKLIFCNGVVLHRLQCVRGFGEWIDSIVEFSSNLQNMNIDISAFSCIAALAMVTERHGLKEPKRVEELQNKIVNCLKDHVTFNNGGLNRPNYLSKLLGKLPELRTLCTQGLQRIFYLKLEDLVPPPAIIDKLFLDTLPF
Summary of the method: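 Endpoint: reporter mRNA increase relative to DMSO. HepG2 cells transfected with reporter units, treated 24 h; RNA processed by RT-PCR, labelling, HpaI digestion and capillary electrophoresis.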

[5] = target: Transcriptional activator Myb (Homo sapiens) (UniProt P10242); test: ATG_Myb_CIS: Attagene CIS-FACTORIAL HepG2 Assay for human Myeloblastosis (Myb) Proto-Oncogene Transcription Factor (AID 2282986); details: HepG2 Attagene CIS-FACTORIAL Myb reporter transcription; actives raise or lower the signal
Sequence of Transcriptional activator Myb (Homo sapiens) (P10242 whole entry, looked up): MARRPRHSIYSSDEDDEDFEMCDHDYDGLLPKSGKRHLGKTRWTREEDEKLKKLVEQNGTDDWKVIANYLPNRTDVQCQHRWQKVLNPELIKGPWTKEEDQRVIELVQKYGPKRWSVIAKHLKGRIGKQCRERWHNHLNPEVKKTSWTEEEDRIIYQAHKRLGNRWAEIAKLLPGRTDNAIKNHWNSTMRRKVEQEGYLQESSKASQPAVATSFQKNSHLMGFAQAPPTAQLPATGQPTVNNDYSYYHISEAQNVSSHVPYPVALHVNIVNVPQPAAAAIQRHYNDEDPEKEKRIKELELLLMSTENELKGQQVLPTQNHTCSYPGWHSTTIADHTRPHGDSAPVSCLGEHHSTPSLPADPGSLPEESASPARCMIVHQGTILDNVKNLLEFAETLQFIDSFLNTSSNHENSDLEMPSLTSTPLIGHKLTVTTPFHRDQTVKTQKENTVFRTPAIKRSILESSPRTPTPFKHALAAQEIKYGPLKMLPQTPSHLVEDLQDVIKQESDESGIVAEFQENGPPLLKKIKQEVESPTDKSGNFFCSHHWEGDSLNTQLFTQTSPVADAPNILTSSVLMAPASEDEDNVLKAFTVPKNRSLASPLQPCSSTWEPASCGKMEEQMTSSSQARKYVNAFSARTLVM
Summary of the method: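 Multiplexed cis-reporter system in HepG2: transient transfection, 24 h treatment, mRNA readout by RT-PCR and capillary electrophoresis. Both increases and decreases are scored versus DMSO negative control.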

[6] = target: Nuclear respiratory factor 1 (Homo sapiens) (UniProt Q16656); test: ATG_NRF1_CIS: Attagene CIS-FACTORIAL HepG2 Assay for human Nuclear Respiratory Factor 1 (NRF1) Orphan Gene (AID 2282987); details: HepG2 NRF1 cis-element reporter, Attagene multiplex; actives raise or lower the signal
Sequence of Nuclear respiratory factor 1 (Homo sapiens) (Q16656 whole entry, looked up): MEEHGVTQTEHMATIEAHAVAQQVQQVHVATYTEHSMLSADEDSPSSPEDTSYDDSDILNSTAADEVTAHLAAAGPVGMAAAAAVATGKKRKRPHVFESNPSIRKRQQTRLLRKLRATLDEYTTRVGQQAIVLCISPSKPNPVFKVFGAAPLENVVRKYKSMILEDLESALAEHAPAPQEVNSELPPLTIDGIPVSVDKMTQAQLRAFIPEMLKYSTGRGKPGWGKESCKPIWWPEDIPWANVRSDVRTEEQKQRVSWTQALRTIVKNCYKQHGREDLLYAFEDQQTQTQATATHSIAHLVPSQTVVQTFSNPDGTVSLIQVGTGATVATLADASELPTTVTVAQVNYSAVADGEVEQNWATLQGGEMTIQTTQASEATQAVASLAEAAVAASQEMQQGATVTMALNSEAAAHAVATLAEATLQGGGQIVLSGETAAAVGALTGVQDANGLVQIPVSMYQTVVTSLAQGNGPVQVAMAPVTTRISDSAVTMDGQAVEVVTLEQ
Summary of the method: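 Endogenous factor activity was captured via cis-element-driven reporter transcripts in HepG2 cells. Following 24 h chemical treatment, transcripts were quantified by RT-PCR and capillary electrophoresis.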

[7] = ATG_NFI_CIS: Attagene CIS-FACTORIAL HepG2 Assay for human Nuclear Factor I (NFI) (AID 2282989); details: HepG2 cis-regulatory reporter, NFI response element transcription; actives raise or lower the signal
Summary of the method: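 Reporter transcripts were measured by RT-PCR with fluorescent primer extension and capillary electrophoresis 24 h post-treatment. HepG2 cells carried transiently transfected cis-regulated reporter constructs reporting endogenous factor activity; gain or loss fitted against DMSO baseline.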

[8] = target: Myc proto-oncogene protein (Homo sapiens) (UniProt P01106); test: ATG_Myc_CIS: Attagene CIS-FACTORIAL HepG2 Assay for human Myelocytomatosis (Myc) Proto-Oncogene Transcription Factor (AID 2282990); details: HepG2, Attagene cis-reporter transcription factor activity; actives raise or lower the signal
Sequence of Myc proto-oncogene protein (Homo sapiens) (P01106 whole entry, looked up, the tested form may be a part): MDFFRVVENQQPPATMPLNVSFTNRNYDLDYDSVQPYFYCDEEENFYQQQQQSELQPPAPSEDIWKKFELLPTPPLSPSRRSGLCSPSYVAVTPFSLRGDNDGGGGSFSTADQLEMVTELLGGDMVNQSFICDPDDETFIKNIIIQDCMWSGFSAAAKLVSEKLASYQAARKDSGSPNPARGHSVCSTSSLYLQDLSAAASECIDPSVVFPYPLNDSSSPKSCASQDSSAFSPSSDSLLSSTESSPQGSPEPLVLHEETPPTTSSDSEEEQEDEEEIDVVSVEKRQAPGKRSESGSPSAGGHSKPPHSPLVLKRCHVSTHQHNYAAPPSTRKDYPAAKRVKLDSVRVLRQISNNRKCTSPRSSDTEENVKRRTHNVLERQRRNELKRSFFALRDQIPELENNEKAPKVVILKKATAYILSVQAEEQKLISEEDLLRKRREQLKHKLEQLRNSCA
Summary of the method: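 Read-out: fluorescent reporter mRNA fragments resolved by capillary electrophoresis after RT-PCR. Human HepG2 liver cells carried transfected cis-element reporter units and were dosed for 24 h. Gain or loss of signal fitted relative to DMSO baseline.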

[9] = ATG_NRF2_ARE_CIS: Attagene CIS-FACTORIAL HepG2 Assay for human Nuclear Factor Erythroid 2 Related Factor 2 (NFR2) response to Antioxidant Response Elements (ARE) (AID 2282992); details: HepG2 Attagene ARE/NRF2 reporter, transcription factor activity; actives raise or lower the signal;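 on AC50: reporter mRNA level measured by RT-PCR and capillary electrophoresis fluorescence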
Summary of the method: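 Endogenous transcription factor activity in human liver HepG2 cells is tracked via a cis-element-driven reporter within a multiplexed set. mRNA induction is read by RT-PCR and capillary electrophoresis after 24 h, with DMSO as baseline.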

[10] = ATG_Oct_MLP_CIS: Attagene CIS-FACTORIAL HepG2 Assay for human Octamer-Binding Transcription Factor (Oct) (AID 2282993); details: HepG2 Attagene cis-factorial Oct reporter, mRNA; actives raise or lower the signal
Summary of the method: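 Readout is reporter transcript level from RT-PCR with fluorescent primer extension and capillary electrophoresis, fitted in both directions against DMSO. Transfected HepG2 reporter units report endogenous factor activity after 24 h dosing.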

[11] = target: Bile acid receptor (Homo sapiens) (UniProt Q96RI1); test: ATG_FXR_TRANS: Attagene TRANS-FACTORIAL HepG2 Assay for Farnesoid X Receptor (FXR) (AID 2282979; active means hit-call score of the fitted dose curve at least 0.9, where 1 is the maximum;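 further: hits raise reporter mRNA above DMSO so AC50 marks FXR activation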); details: HepG2 Attagene TRANS FXR-GAL4 reporter transcription
Summary of the method: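 HepG2 cells transiently transfected with reporter constructs in which a chimeric FXR-GAL4 protein drives a GAL4-UAS reporter; 24 h compound exposure. Reporter mRNA measured by RT-PCR, FAM labelling, HpaI digestion and capillary electrophoresis; gain-of-signal versus DMSO.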

[12] = ATG_M_06_TRANS: Attagene TRANS-FACTORIAL HepG2 Assay for M06 Transcription Factor (Internal Marker) (AID 2282983; active means hit-call score of the fitted dose curve at least 0.9, where 1 is the maximum); details: HepG2 Attagene TRANS M06 internal marker reporter
Summary of the method: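 In this multiplexed HepG2 system, compounds are incubated 24 h with cells carrying GAL4-UAS reporter units. Reporter RNA is amplified and resolved by capillary electrophoresis, and induction is scored against DMSO.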

[13] = target: Cellular tumor antigen p53 (Homo sapiens) (UniProt P04637); test: ATG_p53_CIS: Attagene CIS-FACTORIAL HepG2 Assay for human p53 Transcription Factor (AID 2282994); details: HepG2 p53 cis-element reporter, Attagene mRNA; actives raise or lower the signal
Sequence of Cellular tumor antigen p53 (Homo sapiens) (P04637 whole entry, looked up, the tested form may be a part): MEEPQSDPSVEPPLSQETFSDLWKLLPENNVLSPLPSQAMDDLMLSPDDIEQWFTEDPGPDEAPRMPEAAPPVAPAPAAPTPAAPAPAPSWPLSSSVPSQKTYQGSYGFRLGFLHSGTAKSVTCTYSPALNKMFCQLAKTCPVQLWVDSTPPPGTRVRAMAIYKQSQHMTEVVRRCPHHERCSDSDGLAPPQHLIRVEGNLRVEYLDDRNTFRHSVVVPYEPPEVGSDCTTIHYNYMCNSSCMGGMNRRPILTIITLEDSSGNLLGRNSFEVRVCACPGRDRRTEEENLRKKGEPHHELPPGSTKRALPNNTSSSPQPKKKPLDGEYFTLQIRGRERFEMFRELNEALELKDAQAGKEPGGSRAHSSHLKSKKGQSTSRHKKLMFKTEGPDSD
Summary of the method: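 Steps: transfect HepG2 with multiplexed cis reporter constructs; dose chemicals 24 h; extract RNA, reverse-transcribe, PCR-amplify reporter sequences; FAM-label, HpaI-digest, resolve fragments by CE. Activity fitted both directions relative to DMSO.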

[14] = target: Oxysterols receptor LXR-beta (Homo sapiens) (UniProt P55055); test: ATG_LXRb_TRANS: Attagene TRANS-FACTORIAL HepG2 Assay for human Liver X Receptor beta (LXRb) (AID 2282981; active means hit-call score of the fitted dose curve at least 0.9, where 1 is the maximum); details: HepG2 Attagene TRANS GAL4-LXRb reporter, mRNA
Sequence of Oxysterols receptor LXR-beta (Homo sapiens) (P55055 whole entry, looked up, the tested form may be a part): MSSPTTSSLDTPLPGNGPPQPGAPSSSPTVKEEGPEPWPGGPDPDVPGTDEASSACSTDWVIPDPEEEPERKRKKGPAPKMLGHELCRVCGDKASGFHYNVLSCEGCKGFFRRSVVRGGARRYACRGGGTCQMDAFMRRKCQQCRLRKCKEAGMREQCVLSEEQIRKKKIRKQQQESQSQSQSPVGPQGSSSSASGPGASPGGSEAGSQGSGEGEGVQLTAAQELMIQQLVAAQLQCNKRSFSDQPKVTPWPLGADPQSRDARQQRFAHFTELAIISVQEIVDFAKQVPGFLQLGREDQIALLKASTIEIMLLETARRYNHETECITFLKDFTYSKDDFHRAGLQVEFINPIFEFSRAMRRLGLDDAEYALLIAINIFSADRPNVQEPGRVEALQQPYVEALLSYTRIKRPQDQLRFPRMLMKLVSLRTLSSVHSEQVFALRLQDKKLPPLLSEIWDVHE
Summary of the method: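 Multiplexed reporter assay, HepG2, 24 h dosing. Fluorescence of labelled RT-PCR products after capillary electrophoresis gives transcript level; positive fitting direction relative to DMSO.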

[15] = ATG_NF_kB_CIS: Attagene CIS-FACTORIAL HepG2 Assay for human Nuclear Factor Kappa B (NF-kB) (AID 2282991); details: HepG2 Attagene cis-factorial NF-kB reporter mRNA; actives raise or lower the signal
Summary of the method: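 After 24 h compound incubation, transfected HepG2 cells yield total RNA; reporter cDNA is PCR-amplified, end-labelled with 6-FAM, HpaI-digested and analysed on a genetic analyser. Endogenous factor activity, DMSO-referenced bidirectional fit.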

[16] = BSK_3C_TissueFactor: BioMAP Diversity Plus: 3C Assay for Tissue Factor Biomarker Activity (AID 2282997); details: BioMAP 3C HUVEC, tissue factor biomarker readout; actives raise or lower the signal
Summary of the method: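 Readout: Tissue Factor ELISA. Cells: human primary umbilical vein endothelium. Time: 24 h after dosing. Analysis: bidirectional fit, DMSO baseline.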

[17] = BSK_3C_uPAR: BioMAP Diversity Plus: 3C Assay for Urokinase-type plasminogen activator receptor (uPAR) Biomarker Activity (AID 2282998); details: BioMAP 3C HUVEC, uPAR biomarker ELISA; actives raise or lower the signal
Summary of the method: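 Cell-surface uPAR on HUVEC (3C system) read by ELISA at 24 h post-treatment, with DMSO as baseline and fitting in both directions. Parallel cultures stained with SRB to flag overt cytotoxicity.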

[18] = BSK_3C_VCAM1: BioMAP Diversity Plus: 3C Assay for Vascular cell adhesion molecule 1 (VCAM1) Biomarker Activity (AID 2282999); details: BioMAP 3C HUVEC, VCAM1 ELISA, cytokine-stimulated; actives raise or lower the signal
Summary of the method: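 HUVEC primary cells, 24 h compound exposure; VCAM-1 by ELISA; gain/loss of signal fitted bidirectionally vs DMSO baseline.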

[19] = BSK_4H_Eotaxin3: BioMAP Diversity Plus: 4H Assay for Eotaxin 3 Biomarker Activity (AID 2283000); details: primary human endothelial cells (HUVEC); actives raise or lower the signal
Summary of the method: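 HUVEC, 24 h post-dose, ELISA for Eotaxin-3/CCL26. Gain or loss of signal fitted bidirectionally vs DMSO baseline.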

[20] = ATG_M_32_TRANS: Attagene TRANS-FACTORIAL HepG2 Assay for M32 Transcription Factor (Internal Marker) (AID 2282984; active means hit-call score of the fitted dose curve at least 0.9, where 1 is the maximum;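 further: transcript level of a background control reporter unit measured by RT-PCR and capillary electrophoresis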); details: HepG2 Attagene TRANS M32 internal marker reporter
Summary of the method: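 Internal-marker readout from a multiplexed transcription reporter panel. HepG2 cells were transfected with GAL4-UAS reporter units, treated 24 hours, and reporter transcript levels determined by fluorescence after RT-PCR and capillary separation.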

Measured: AC50

CN1Cc2c(N)cccc2C(c2ccccc2)C1 (configuration not stated)
inactive: [1] | [2] | [3] | [4] | [5] | [6] | [7] | [8] | [9] | [10]

CC(=O)OCc1ccc2c(c1)OCO2
inactive: [1] | [11] | [12] | [4] | [5] | [6] | [7] | [8] | [9] | [10] | [13]

COc1cc(C=O)ccc1OC(=O)C(C)C
not listed: [3] | [11] | [20]
inactive: all other assays above

CC(=O)Nc1ccc(CC(=O)O)cc1
inactive: [1] | [2] | [14] | [6] | [7] | [8] | [9] | [10] | [13]

CC1CCC(C(C)CS)CC1S (configuration not stated)
active: [5] 50.5 µM | [8] 52.4 µM | [9] 33.4 µM | [10] 26.1 µM | [13] 52.6 µM | [16] 36.7 µM | [18] 30 µM | [19] 30.3 µM
not listed: [3] | [4] | [11]
inactive: all other assays above

CC(=O)OCCOC(C)=O
not listed: [4] | [7] | [11] | [14] | [16] | [17] | [18] | [19]
inactive: all other assays above

O=C(O)c1ccc(C(=O)O)cc1
not listed: [11] | [14] | [16] | [17] | [18] | [19]
inactive: all other assays above

C=CCOc1nc(OCC=C)nc(OCC=C)n1
not listed: [3] | [4] | [11] | [16] | [17] | [18] | [19]
inactive: all other assays above

CCCCCC=CCC(=O)OC
not listed: [11] | [12] | [16] | [17] | [18] | [19] | [20]
inactive: all other assays above

CCc1ccc(C=O)cc1
not listed: [11] | [16] | [17] | [18] | [19]
inactive: all other assays above

CC(C)CCCCCCCOC(=O)c1ccc(C(=O)OCCCCCCCC(C)C)c(C(=O)OCCCCCCCC(C)C)c1
not listed: [4] | [11] | [14] | [16] | [17] | [18] | [19]
inactive: all other assays above

CC1=CCC(O)(C(C)C)CC1 (configuration not stated)
not listed: [4] | [11] | [15] | [16] | [17] | [18] | [19]
inactive: all other assays above

O=C1CCCCCCCCCCOCCCCO1
active: [9] 167 µM
not listed: [11] | [14] | [16] | [17] | [18] | [19] | [20]
inactive: all other assays above

CC(O)C(C)O (configuration not stated)
not listed: [11] | [16] | [17] | [18] | [19] | [20]
inactive: all other assays above

O=C(O)c1cccc([N+](=O)[O-])c1
not listed: [4] | [11] | [14] | [16] | [17] | [18] | [19]
inactive: all other assays above

Nc1cc([N+](=O)[O-])ccc1Cl
active: [9] 62.5 µM
not listed: [2] | [3] | [4] | [5] | [7] | [14]
inactive: all other assays above

Clc1ccc2c(c1)C(N1CCNCC1)=Nc1ccccc1O2
active: [2] 44.4 µM | [10] 47 µM
not listed: [11] | [13] | [16] | [17] | [18] | [19]
inactive: all other assays above

CC(C)(C)NC(N)=O
not listed: [3] | [4] | [11] | [16] | [17] | [18] | [19] | [20]
inactive: all other assays above

C=C(C)C(=O)O
inactive: [1] | [2] | [14] | [20] | [4] | [5] | [6] | [8] | [9] | [10] | [13]

Cc1ccc(C(=O)c2cc(O)c(O)c([N+](=O)[O-])c2)cc1
active: [1] 144 µM
not listed: [4] | [11] | [16] | [17] | [18] | [19]
inactive: all other assays above

Reference: PubChem BioAssay (EPA / NIEHS)
